Each structure is given as a SMILES string. About 79,000 compounds went through this panel and 15% of them were active in at least one assay; those are over-represented in the sample as a whole. A number with no mark means an inactive call. Active and inactive are the calls of the source. Rule as the data show it: active = growth inhibition above about 70%; inactive = the rest.

Assay [1] can be described thus: NCI Yeast Anticancer Drug Screen. Data for the rad50 strain (AID 155).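 Also: 0% = growth of vehicle-only cultures of the same strain.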 Particulars: S. cerevisiae rad50 strain growth inhibition; at 50.0 µM; hits give high values. Summed up:
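Yeast carrying a defined DNA repair defect were exposed to test compounds, and growth was compared with vehicle-treated controls to give percent inhibition.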

Assay [2] can be described thus: NCI Yeast Anticancer Drug Screen. Data for the mec2-1 strain (AID 157). Particulars: S. cerevisiae mec2-1 strain, at 50.0 µM, hits give high values. The method, boiled down:
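Readout is yeast growth inhibition, normalised to vehicle-treated controls, in the mec2-1 strain exposed to compound.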

The nature of assay [3]: NCI Yeast Anticancer Drug Screen. Data for the sgs1 mgt1 strain (AID 161).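 Also: 0% = growth of cultures given vehicle only.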 Particulars: S. cerevisiae sgs1 mgt1 strain, at 50.0 µM, hits give high values. Summed up:
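Growth of a repair-deficient yeast mutant was monitored after compound treatment and expressed as inhibition relative to vehicle-treated cultures.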

Assay [4] can be described thus: NCI Yeast Anticancer Drug Screen. Data for the cln2 rad14 strain (AID 165).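 Also: 0% = growth equal to vehicle treated cultures.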 Particulars: S. cerevisiae cln2 rad14 strain, at 50.0 µM, hits give high values. The method, boiled down: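 Relative to vehicle controls, growth inhibition of compound-treated cln2 rad14 yeast was recorded.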
Assay [5] is described as follows: NCI Yeast Anticancer Drug Screen. Data for the bub3 strain (AID 167). Particulars: S. cerevisiae bub3 mutant strain, at 50.0 µM, hits give high values. The method, boiled down: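 Compounds were applied to a genetically altered yeast strain carrying a cell-cycle control defect. Growth inhibition was scored against vehicle-treated controls.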
Assay [6] can be described thus: NCI Yeast Anticancer Drug Screen. Data for the mlh1 rad18 strain (AID 175). Particulars: S. cerevisiae mlh1 rad18 strain growth inhibition; at 50.0 µM; hits give high values. Summed up:
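Test agents were incubated with a yeast strain of defined genotype (DNA damage repair defect). Inhibition of growth was derived by comparison with vehicle-exposed cultures.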

As for `COc1ccc(C(=O)C(=O)c2ccccc2)cc1`, the growth inhibition in assay [1] is 26.6%; in assay [2], 34.1%; in assay [3], 31.9%; in assay [4], 1.85%; in assay [5] it was 11.1%; in assay [6], 33.5%.

For `CN(CCCN(C)CCC1CCCCC1)CCC1CCCCC1`, the growth inhibition in assay [1] was 11.2%; in assay [2], -1.05%; in assay [3], 0.1%; in assay [4], 54.8%; in assay [5] it was 2.15%; in assay [6], 7.7%.

In the case of `N#C/C(=C\c1ccc2c(c1)OCO2)c1ccccc1`, the growth inhibition in assay [1] was 10.4%; in assay [2], -0.7%; in assay [3], 3.15%; in assay [4] it was 10.2%; in assay [5], 1.95%; in assay [6], 24.1%.

With `CCNc1ncnc2[nH]ncc12`, the growth inhibition in assay [1] is -8.2%; in assay [2], -6.45%; in assay [3] it was -5.6%; in assay [4], -13.8%; in assay [5] it was 3.9%; in assay [6], -5.3%.

With `CN1C(=O)NC(c2ccc(Cl)cc2)(c2ccc(Cl)cc2)C1=O`, the growth inhibition was 44.9% in assay [1]; 11.1% in assay [2]; -23% in assay [3]; -11.9% in assay [4]; -8% in assay [5]; 91% (active) in assay [6].

Regarding `Cc1ccc(S(=O)(=O)CCCl)cc1`, the growth inhibition in assay [1] was 6.8%; in assay [2], -7.35%; in assay [3] it was -21.9%; in assay [4], -31.2%; in assay [5], 5.3%; in assay [6] it was 7.85%.

In the case of `CC(=O)Nc1ccc(C(=O)c2ccc(S(=O)(=O)Nc3ccccc3)cc2)cc1`, the growth inhibition is 6.5% in assay [1]; -9.15% in assay [2]; 5.55% in assay [3]; 16.9% in assay [4]; 6.05% in assay [5]; -14.4% in assay [6].

With `O=C(c1cccc(C(=O)c2ccc3c4c(cccc24)C(=O)N(c2ccccc2)C3=O)c1)c1ccc2c3c(cccc13)C(=O)N(c1ccccc1)C2=O`, the growth inhibition in assay [1] was -35.5%; in assay [2] it was -36.8%; in assay [3] it was -23.1%; in assay [4], 12.1%; in assay [5] it was -25.4%; in assay [6] it was -20.8%.

As for `CCC(C)C1CCC(O)CC1` (configuration not stated), the growth inhibition in assay [1] was 30.8%; in assay [2], 9.55%; in assay [3], 9.15%; in assay [4], 21.5%; in assay [5], 24.2%; in assay [6], 18.9%.

Take `Cc1ccc(O)c(N)c1`: the growth inhibition in assay [1] is 2.1%; in assay [2] it was -12.5%; in assay [3], -20.3%; in assay [4], 2.35%; in assay [5], -9.6%; in assay [6], 0.95%.

For the compound `CC(C)Sc1ncnc2nc[nH]c12`, the growth inhibition in assay [1] is 2.4%; in assay [2], 1.1%; in assay [3] it was -3.05%; in assay [4], -0.9%; in assay [5], 18.9%; in assay [6] it was 2.5%.

Regarding `C=CC(C)C(C)(C)O` (configuration not stated), the growth inhibition was -3.2% in assay [1]; -43.5% in assay [2]; -1% in assay [3]; 4.25% in assay [4]; -13.5% in assay [5]; -2.4% in assay [6].

As for `COc1nc(Nc2cccc(C(F)(F)F)c2)nc(OC)n1`, the growth inhibition in assay [1] was 8.5%; in assay [2], -8%; in assay [3], 15.4%; in assay [4] it was 7.9%; in assay [5], 23.2%; in assay [6] it was 6.25%.

For `CC(=O)OC(C)c1cccc(C#N)c1` (configuration not stated), the growth inhibition was 7.15% in assay [1]; -25.4% in assay [2]; 6.2% in assay [3]; -8.9% in assay [4]; -2.95% in assay [5]; 22% in assay [6].

For the compound `S=CN1CCCCC1`, the growth inhibition in assay [1] is -25.1%; in assay [2] it was -16.2%; in assay [3], -7.8%; in assay [4], -2.4%; in assay [5], -23.8%; in assay [6], -8.75%.

Regarding `Cc1ccc(C)c2c1CCC2=O`, the growth inhibition in assay [1] was 3.9%; in assay [2], 3.85%; in assay [3] it was 13.8%; in assay [4], -19.2%; in assay [5] it was 3.85%; in assay [6] it was 13.3%.

On to `CC(c1ccccc1)N(C)C` (configuration not stated), for which the growth inhibition in assay [1] was 12.7%; in assay [2], -1.8%; in assay [3], 0.4%; in assay [4], 7.6%; in assay [5], 5.9%; in assay [6], 1.6%.

On to `O=Cc1ccc(O)c(O)c1`, for which the growth inhibition in assay [1] was 17.6%; in assay [2] it was -6.5%; in assay [3], 11.6%; in assay [4] it was 7.75%; in assay [5], 4.05%; in assay [6], 18.9%.

With `COc1ccc(C(=O)/C(=N/Nc2ccccc2)c2ccc(OC)cc2)cc1`, the growth inhibition is -3.45% in assay [1]; -13.8% in assay [2]; -1.25% in assay [3]; 2% in assay [4]; 1.8% in assay [5]; 30.8% in assay [6].

For `CN(C)c1ccc2c(N(C)C)cc(N(C)C)nc2c1`, the growth inhibition is -14.8% in assay [1]; -4.3% in assay [2]; -17.1% in assay [3]; 20.4% in assay [4]; 2.95% in assay [5]; -12% in assay [6].

Take `Cc1cc(Nc2ccc3c(c2)OCO3)c2cc3c(cc2n1)OCO3`: the growth inhibition is 10.6% in assay [1]; -9.15% in assay [2]; -14.9% in assay [3]; 3.8% in assay [4]; -0.5% in assay [5]; -42.1% in assay [6].

In the case of `O=S1(=O)c2ccccc2Oc2ccccc21`, the growth inhibition in assay [1] was -26.2%; in assay [2], -19.4%; in assay [3], -23.7%; in assay [4], 16.6%; in assay [5] it was 3.4%; in assay [6] it was -14.6%.

The record behind these values is PubChem BioAssay (NCI).
